Reference: PubChem BioAssay AID602449 (Sanford-Burnham Center for Chemical Genomics, 2012)
About 5,000 (1.4%) of roughly 360,000 compounds were called active. The list comes from a sample in which actives are over-represented; it also holds similar structures and randomly drawn compounds. Values without a mark were called inactive.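 Rule for the calls: active = inhibition of 50% or more, scaled per plate between neutral and stimulator controls; inactive = the rest.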

Experiment: blockers of Ca2+-induced mitochondrial swelling – biochemical, isolated mouse mitochondria, absorbance, primary screen (AID 602449);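 note: 0% = DMSO wells given calcium and 100% = 1 mM EGTA wells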
Conditions: 30 min, at 10 µM, stronger effect = higher value

With `Cc1ccc2nnn(Cc3cccc(C(C)(C)C)c3O)c2c1` the inhibition was 93.7% (active).
With `COc1ccc(/C=C2/SC(=O)N(CCCCCC(=O)Nc3ccccc3C(=O)O)C2=S)cc1` the inhibition was 60% (active).
With `O=C(Cc1ccc(Cl)c(Cl)c1)Nc1ccc(SC(F)F)cc1` the inhibition was 82% (active).
In the case of `Cc1nc2nc(SCC(=O)Nc3cccc(F)c3)[nH]c2cc1Br`, the inhibition is reported as 63.9% (active).
For `Cn1nccc1NC(=O)Nc1ccc(OC(F)(F)F)cc1`, the inhibition was 60.1% (active).
In the case of `Nc1nnc(SCC(=O)Nc2ccc3nc(SCC(=O)Nc4ccccc4)sc3c2)s1`, the inhibition is reported as 95.5% (active).
In the case of `CC(=O)c1c(C)[nH]c(C(=O)COC(=O)c2cccc(S(=O)(=O)N(C)c3ccccc3)c2)c1C`, the inhibition is reported as 99.3% (active).
In the case of `CCCC(C(=O)OCCN(CC)CC)(c1ccccc1)c1ccccc1`, the inhibition is reported as 85.7% (active).
In the case of `Cc1ccccc1C(=O)NC(=S)Nc1ccc(N2CCN(C(=O)c3ccccc3)CC2)cc1`, the inhibition is reported as 57.1% (active).
With `N#C/C(=C(/O)Cc1cccc2ccccc12)c1nc2ccccc2s1` the inhibition was 95.9% (active).
For `COc1ccccc1Oc1ccc(S(=O)(=O)Nc2cccnc2)cc1`, the inhibition was 82.5% (active).
In the case of `CCCc1nc2c(c(=O)c3ccccc3n2C)c(=O)n1C1CCCCCC1`, the inhibition is reported as 77.9% (active).
With `Oc1c(Br)cccc1/C=N/Nc1c(F)c(F)c(F)c(F)c1F` the inhibition was 102% (active).
With `CCOC(=O)c1ccc(NC(=O)Cn2cnc3cc(C)c(C)cc32)cc1` the inhibition was 96.9% (active).
With `CN(c1cccc(NC(=O)Nc2ccc(Cl)cc2)c1)S(C)(=O)=O` the inhibition was 92.2% (active).
With `Cc1ccc(S(=O)(=O)N(CC(=O)Nc2cccc([N+](=O)[O-])c2)Cc2ccc(Cl)cc2)cc1` the inhibition was 80.3% (active).
In the case of `CN(c1ccccc1)S(=O)(=O)c1cccc(NC(=O)Cc2ccc(Cl)cc2)c1`, the inhibition is reported as 61.7% (active).
With `Clc1ccc(-c2cc(C3CCNCC3)[nH]n2)c(Cl)c1` the inhibition was 76.8% (active).
With `O=C1c2ccccc2C2=Nc3ccccc3SC(c3ccccc3F)C12` (configuration not stated) the inhibition was 93.3% (active).
In the case of `O=C(/C=C(O)/C=C/c1ccc(O)cc1)/C=C/c1ccc(O)cc1`, the inhibition is reported as 75.2% (active).

Going from `COc1ccc(NC(=O)CCCN2C(=O)C(c3ccccc3)Oc3cccnc32)cc1` (configuration not stated) to `CCOC(=O)c1ccc(NC(=O)CCn2c(=O)oc3ccccc32)cc1`, the inhibition falls from 1.6% to 0.1%.

Going from `CCCNC(=O)c1ccccc1NC(=O)CSCc1ccc(OC)cc1` to `CC(Oc1ccc(F)cc1)C(=O)Nc1ccccc1C(=O)NC1CC1` (configuration not stated), the inhibition falls from 0% to -1.6%.

First: CCN1C[C@@H]2[C@@H]3C(=O)N(C)C(=O)[C@@H]3[C@](C)(C1=O)N2C(=O)c1ccccc1
Second: CCN1C(=O)[C@@H]2[C@@H](c3ccc(-c4cccc(Cl)c4)cc3)N3CCC[C@@]3(C(=O)OC)[C@@H]2C1=O
The inhibition of the first is higher: -0.4% for the first, -1% for the second.

First: COc1ccc(S(=O)(=O)N[C@@H]2C=C[C@@H](CC(=O)N3CCc4ccccc4C3)O[C@@H]2CO)cc1
Second: CN(c1cccc(NC(=O)c2ccc(CN3CCc4ccccc4C3)cc2)c1)S(C)(=O)=O
The inhibition of the first is higher: 0.4% for the first, 0% for the second.

Going from `Cc1cc(C)c(C#N)c(SCC(=O)N(CC(C)C)C2CCS(=O)(=O)C2)n1` (configuration not stated) to `CCC(C)N(C(=O)Cn1nc(C)c([N+](=O)[O-])c1C)C1CCS(=O)(=O)C1` (configuration not stated), the inhibition rises from -1.7% to 0.4%.

Going from `CC1=C(C/C=C(\C)CCCC(C)CCCC(C)CCCC(C)C)C(=O)c2ccccc2C1=O` (configuration not stated) to `COCC(C)n1c(C)cc(C(=O)CSc2cc(C)c3ccccc3n2)c1C` (configuration not stated), the inhibition rises from -2.2% to 3.2%.

Going from `COc1ccc(CCNS(=O)(=O)c2cn(C)nc2C)cc1` to `COc1ccc(S(=O)(=O)Nc2cccnc2)c(Cl)c1Cl`, the inhibition rises from -0.3% to 0.5%.

Compared with `N#C/C(=C\c1cccnc1)C(=O)Nc1ccc(SC(F)F)cc1`, `CCC1CCCCN1C(=S)Nc1ccc(SC(F)F)cc1` (configuration not stated) is higher in inhibition: 7.2% for the first, 34% for the second.

First: CCc1nc2c(OCCOc3ccc(F)cc3)cccn2c1N(C)C(=O)c1ccccc1F
Second: CC(Oc1ccc(-c2ccccc2)c(F)c1)c1ccn(S(=O)(=O)c2cccc3ccccc23)n1 (configuration not stated)
The inhibition of the first is lower: 0.6% for the first, 1% for the second.

Going from `Cc1nc2nc(SCC(=O)c3ccccc3)[nH]c2cc1Br` to `COC(=O)Nc1nc2ccc(Sc3ccccc3)cc2[nH]1`, the inhibition falls from 9.9% to 1.2%.

Compared with `O=C(CSc1nc2[nH]c(=O)[nH]c(=O)c2s1)Nc1cccc(F)c1`, `CCCCNC(=O)CSc1nc2ccc(NC(=O)CSc3nnc(N)s3)cc2s1` is higher in inhibition: -0.6% for the first, 15.3% for the second.

Going from `COc1cc(OC)cc(-c2c(-c3cccs3)c3cc(-c4ccc(OC)nc4)ccc3n2C)c1` to `COc1ccc(/C=C/C(=O)c2c(O)cc(OC)cc2OC)cc1`, the inhibition rises from -0.4% to 1.2%.

First: CCC(C)NC(=O)c1ccccc1NC(=O)c1ccccc1N(C)S(C)(=O)=O (configuration not stated)
Second: CN(c1ccccc1)S(=O)(=O)c1ccc(Cl)c(C(=O)OCC(N)=O)c1
The inhibition of the first is lower: 0.4% for the first, 1.9% for the second.

First: CCCNC(=O)c1cc(C2CCCCN2S(=O)(=O)c2cn(C)cn2)on1 (configuration not stated)
Second: Cc1ccc(S(=O)(=O)NC2CCCCCC2)cc1C(N)=O
The inhibition of the first is lower: 0.2% for the first, 1% for the second.

Going from `O=C(NCc1cc(C(F)(F)F)cc(C(F)(F)F)c1)C1CC(c2cccc(F)c2)=NO1` (configuration not stated) to `CCOC(=O)NC(C(F)(F)F)(C(F)(F)F)P(=O)(c1ccccc1)c1ccccc1`, the inhibition falls from 2% to -3.1%.

First: COC(=O)Cc1ccc(OCC(=O)Nc2ccc(OC(F)(F)F)cc2)cc1
Second: CN(CC(=O)Nc1ccc(OC(F)(F)F)cc1)C(=O)C1CCC1
The inhibition of the first is higher: 0.1% for the first, -0.8% for the second.

Going from `Cc1sc2ncnc(N3CCC(C(=O)NNC(=O)c4ccc(F)cc4)CC3)c2c1C` to `O=C(c1ccc2c(c1)OCCO2)C1CCN(S(=O)(=O)c2cccc(F)c2)CC1`, the inhibition falls from 0.7% to -4.7%.

First: Cc1ccc2cc(CN(c3ccc(C)c(C)c3)S(C)(=O)=O)c(=O)[nH]c2c1
Second: COc1ccc(C)cc1S(=O)(=O)N(CC(=O)Nc1cccc([N+](=O)[O-])c1)c1ccc(C)cc1
The inhibition of the first is lower: -0.6% for the first, 0.7% for the second.

Compared with `C/C(=N\Nc1ccc([N+](=O)[O-])cc1)c1ccc(-n2nncc2C(C)(C)C)cc1`, `CCOC(=O)c1ccc(NC(=O)CS(=O)(=O)c2cn(CC)c3ccccc23)cc1` is lower in inhibition: 20.4% for the first, 1% for the second.

Compared with `Cc1nc(C)c2c(c1C(F)(F)F)-c1ccccc1C2(F)F`, `CC1=CC(=C(C#N)c2nc3ccccc3s2)C=C(C)N1c1ccc(F)cc1F` is higher in inhibition: -0.4% for the first, 1.2% for the second.

Compared with `COc1cc(S(=O)(=O)Nc2ncn[nH]2)ccc1Cl`, `CCN(CC)S(=O)(=O)c1ccc(N2CCCC2)c(NS(=O)(=O)c2cccs2)c1` is lower in inhibition: -1.7% for the first, -2.4% for the second.

First: CCCCNC(=O)CSc1nc2ccc(NC(=O)CSc3nnc(COc4ccccc4C)n3C)cc2s1
Second: CCN(CC)CCOC(=O)c1ccc(NC(=O)CNC(=O)c2ccccc2)cc1
The inhibition of the first is higher: 4.8% for the first, -3.4% for the second.

Compared with `O=C1c2ccccc2C(Nc2ccc3c(c2)OCCO3)N1Cc1ccco1` (configuration not stated), `O=C(CCN1CCc2ccccc2C(O)(c2ccccc2)C1)c1ccc2c(c1)OCCO2` (configuration not stated) is lower in inhibition: 3% for the first, 2.6% for the second.

Compared with `C[C@H](CO)N1C[C@H](C)[C@@H](CN(C)C(=O)NC2CCCCC2)Oc2ccc(NC(=O)c3ccncc3)cc2C1=O`, `O=C(CNC1CCCCC1)NCC1(c2ccccc2)CCCC1` is lower in inhibition: -0.8% for the first, -0.9% for the second.

First: CC(=O)c1c(C)[nH]c(C(=O)COC(=O)CCOc2ccc(C)cc2)c1C
Second: CCOC(=O)N1CCN(C(=O)c2nn(-c3ccc(C)cc3)c(=O)c3c2c2ccccc2n3C)CC1
The inhibition of the first is lower: -2.4% for the first, 11.3% for the second.

Going from `O=C1NCCn2nc3ccccc3c21` to `CCOC(=O)c1nnn2c3ccccc3c(=O)n(C)c12`, the inhibition falls from 2.9% to 1.2%.

First: CCN(CC)CCNCC(=O)Nc1ccc(Oc2ccccc2)cc1
Second: COc1ccccc1C(=O)NC(=S)Nc1ccc(N2CCOCC2)cc1
The inhibition of the first is higher: 1.8% for the first, -1.6% for the second.

Compared with `Cc1ccccc1C(=O)NC(=S)NC1CC1`, `Cc1cc(C(=O)OCC(=O)NCc2ccco2)c(C)n1-c1ccccc1` is lower in inhibition: 1.7% for the first, -0.8% for the second.

First: O=[N+]([O-])c1cccc(S(=O)(=O)N2CCCCCC2)c1
Second: O=C(O)/C=C/c1ccc(S(=O)(=O)N2CCCCCC2)cc1
The inhibition of the first is higher: -1% for the first, -1.1% for the second.

Compared with `O=C(O)CC/C(=C\c1cc2c(cc1Br)OCO2)c1nc2ccccc2s1`, `CNS(=O)(=O)c1ccc(NC(=O)Nc2ccc3c(c2)OCO3)cc1` is higher in inhibition: 0.4% for the first, 0.6% for the second.

First: COc1cc(Cl)c(C)cc1NC(=O)CSc1nnc(CN2CCCC2)o1
Second: COc1ccc(C2c3[nH]c4ccccc4c3CCN2CCCn2cccn2)cc1C (configuration not stated)
The inhibition of the first is lower: -2% for the first, -1.1% for the second.

Compared with `COc1ccc(N2CCN(CCCNC(=O)C3CCN(S(=O)(=O)N4CCOCC4)CC3)CC2)cc1`, `Cc1ccc(CN(CC(=O)NCC2CCCO2)S(=O)(=O)c2ccc(C)cc2)cc1` (configuration not stated) is higher in inhibition: -2.8% for the first, 0.1% for the second.

Going from `Cc1cc(C)c(C)c(S(=O)(=O)Nc2cccnc2)c1C` to `CN(C)S(=O)(=O)c1cccc(NC(=O)Cc2ccsc2)c1`, the inhibition falls from 1.4% to 0.2%.

Compared with `COc1cc(OC)cc(/C(N)=N/O)c1`, `O=C(CNC(=O)OCc1ccccc1)Oc1cc2oc(=O)cc(-c3ccccc3)c2cc1Cl` is higher in inhibition: 0.6% for the first, 7.5% for the second.

Going from `Brc1ccccc1/C=N/Nc1nc2ccccc2o1` to `Clc1ccc(-c2cc(-c3ccccn3)on2)c(Cl)c1`, the inhibition rises from 1.1% to 2.1%.

Compared with `CN(c1ccccc1)S(=O)(=O)c1cccc(NC(=O)Cc2c(F)cccc2Cl)c1`, `O=C1N=C2SCCN2/C1=C\c1c(Cl)cccc1Cl` is lower in inhibition: 18.1% for the first, -0.2% for the second.
